Assay outcomes from PubChem.
GLP1R ag: activates the human GLP-1 receptor. 380,000 compounds, 0.007% hits. AID 624172. HEK293 GLP-1R CRE-luciferase, luminescence, 4-6 h; cells express a hypersensitive GLP-1R form. Potency, µM (series often up to 45.6 µM), actives largely listed as activators. P43220
Target sequence (P43220 whole entry, looked up): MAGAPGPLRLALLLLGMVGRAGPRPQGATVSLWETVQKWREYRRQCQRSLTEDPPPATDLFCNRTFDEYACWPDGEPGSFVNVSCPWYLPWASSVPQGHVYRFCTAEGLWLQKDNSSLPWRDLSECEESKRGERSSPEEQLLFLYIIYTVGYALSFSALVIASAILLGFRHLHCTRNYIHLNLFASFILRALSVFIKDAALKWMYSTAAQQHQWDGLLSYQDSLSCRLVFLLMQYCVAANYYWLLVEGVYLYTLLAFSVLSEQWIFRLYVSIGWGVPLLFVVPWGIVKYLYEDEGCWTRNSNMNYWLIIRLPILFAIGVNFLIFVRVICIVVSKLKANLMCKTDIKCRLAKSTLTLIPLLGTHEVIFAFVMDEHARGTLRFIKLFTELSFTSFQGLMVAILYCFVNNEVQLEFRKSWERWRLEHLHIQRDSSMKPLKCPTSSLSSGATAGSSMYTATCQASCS
D3 antag: D3 dopamine receptor (human) antagonism. P35462. D3R cells, DiscoveRx beta-arrestin luminescence, antagonist mode; active compounds read low. max response, negative = inhibition, %. 360,000 compounds, 2.5% hits; in the data active = max response below about -50%; inconclusive = no clear call, values can overlap the other calls
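Cells plated overnight at 1500 cells/well, then exposed to library compounds with dopamine controls for 90 minutes at 37 degrees C. DiscoveRx reagent added for 30–60 minutes at room temperature; luminescence read, quantitative HTS format.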
D3 ag: D3 dopamine receptor (human) agonism; D3R DiscoveRx beta-arrestin cells, luminescence, 90 min; max activation, %; 410,000 compounds, 0.58% hits; AID 652048; in the data active = max activation above about 30%
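Agonist mode: compounds and dopamine controls were applied to plated cells for 90 min at 37 degrees C after an overnight attachment at 1500 cells/well. Luminescent read-out followed 30 - 60 minutes at room temperature with DiscoveRx detection reagent.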
GLP1R inv ag: GLP-1 receptor (human) inverse agonism; Potency, µM (series often up to 38.3 µM), usual class: inhibitors; HEK293 GLP-1R CRE-luciferase, luminescence, 24 h; GLP-1R form is constitutively active; P43220; 410,000 compounds, 1.6% hits; also: nearly all actives have a fitted effect of over 55% in size
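Stable HEK293 clone (constitutively active GLP-1R + cAMP-response luciferase); 200 cells/uL plated, 12 h pre-culture, compound 24 hr, 37 deg C/5% CO2; detection reagent 12 min RT; luminescence.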
Of the large screens only hits and unclear results are named; the others gave an inactive call. The list is not random: actives were taken first. Their share in the collection is about 4.3%. Unless noted, calls follow the shape of the dose curve; as a rule, active = well fitted curve in the direction sought with a large enough effect; inconclusive = small, poorly fitted or top-dose-only effect, or another doubt; inactive = no such curve, though single readings can be large; an effect the other way counts as inactive or inconclusive.

NC(=O)c1ccc(N=C2C(=O)Nc3ccc([N+](=O)[O-])cc32)cc1	D3 antag -62
COc1ccc(CCN(C(=O)C(F)(F)F)C(C(=O)NC2CCCCC2)c2cccs2)cc1 (centres undefined)	GLP1R inv ag 6.3µM
CC(Sc1nnc(CN2CCCC2)n1Cc1ccccc1)C(=O)Nc1ccc(F)cc1Cl (centres undefined)	GLP1R inv ag 5.6µM
O=c1c2sc(-c3ccccc3)cc2nc2n1CCC2	GLP1R inv ag 5.01µM
Cc1ccc(C(=O)C=CNNC(=O)c2ccccc2)cc1	none
CCCc1cc(C(=O)NNC(=S)NCC)c2ccccc2n1	D3 antag -56
CC(C)(C)OC(=O)[C@H]1[C@H](c2ccc([N+](=O)[O-])cc2)C2(C(=O)c3ccccc3C2=O)C2c3ccccc3C=NN21 (some centres undefined)	D3 antag -58.9, GLP1R inv ag inconclusive
COCC(=O)N1CCCC(C(=O)c2ccc3c4c(cccc24)CC3)C1 (centres undefined)	none
OC(CNCC1COc2ccccc2O1)COc1ccccc1F (centres undefined)	D3 antag -78.2
CCOc1ccc(C(=O)CN2CCN(S(=O)(=O)c3ccc(Cl)cc3)CC2)cc1	D3 antag -57, GLP1R inv ag inconclusive
Cc1ccccc1OCC(O)CN1CCC(C)CC1 (centres undefined)	D3 antag -60
OCC1OC(OC2C(CO)OC(OC3C(CO)OC(O)C(O)C3O)C(O)C2O)C(O)C(O)C1O (centres undefined)	none (no result: D3 antag, D3 ag, GLP1R inv ag)
COc1ccc(-c2cn3nc(SCC(=O)Nc4ccccc4F)ccc3n2)cc1	none (no result: GLP1R ag, D3 antag)
Cc1ccc(C(=O)NCCN2CCC(n3c(=O)[nH]c4ccccc43)CC2)cc1	D3 antag -106
Cc1cc(C)c2c(N)c(C(=O)Nc3cccc(C)c3C)sc2n1	D3 ag 92.0
CCOc1ccc(CCNC(=O)c2nnc(Cc3cc(OC)c(OC)c(OC)c3)o2)cc1OCC	none (no result: GLP1R ag, D3 antag)
COc1cccc(Cn2ccn(-c3ccc(F)cc3)c(=O)c2=O)c1	none (no result: GLP1R ag, D3 antag)
O=C(NCCN1CCC(n2c(=O)[nH]c3ccccc32)CC1)c1ccc(F)cc1	D3 antag -79
CC[C@]12c3[nH]c4cc(-c5ccco5)ccc4c3CCN1C(=O)[C@@H](CC(=O)NCCCOC)C[C@@H]2C(=O)N1CCN(C(=O)C2CC2)CC1	D3 antag inconclusive
COc1cccc(-c2c(-c3cc(OC)cc(OC)c3)n(C)c3ccc(-c4ccc5[nH]ccc5c4)cc23)c1	D3 ag 32.4
O=C(OCCN1CCN(c2ncc(C(F)(F)F)cc2Cl)CC1)c1ccc(Cl)cc1	D3 antag -83
CCCCN(C)C(=O)CN1C(=O)c2cccnc2Oc2ccc(Cl)cc21	none (no result: GLP1R ag, D3 antag)
CCOc1ccc(Sc2cc(C(=O)NCc3ccccc3Cl)c3ccccc3n2)cc1	none (no result: GLP1R ag, D3 antag)
CCCCCC1CC(=O)N(Cc2ccccc2)C(=O)N1 (centres undefined)	none
CC(=O)c1cccc(NC(=O)c2c(N3CCCC3=O)c3cc(F)ccc3n2C)c1	none (no result: D3 antag)
Cc1ccc2oc(=O)n(CCNC(=O)Nc3ccc(C)c(F)c3)c2c1	GLP1R inv ag inconclusive (no result: GLP1R ag, D3 antag)
COc1ccc(CS(=O)(=O)/C(Cl)=C(/Cl)C(=O)Nc2ccc(OC)nc2)cc1	D3 antag -51, GLP1R inv ag inconclusive
COc1ccc(OC)c(Cc2nnc(CCC(=O)NCc3nc4ccccc4s3)o2)c1	none
CC(C)(C)C1CCc2c(C(=O)N/N=C/c3cccs3)csc2C1 (centres undefined)	D3 antag inconclusive, D3 ag 32, GLP1R inv ag inconclusive
Cc1ccccc1NS(=O)(=O)c1cc(C(=O)NCCC2=CCCCC2)ccc1C	GLP1R inv ag 11µM
COc1ccc(CN2CCN(C(=O)c3ccco3)CC2)c(OC)c1OC	D3 ag 43
CCCCC(c1nnnn1CC1CCCO1)N1CCN(c2cc(Cl)ccc2C)CC1 (centres undefined)	D3 antag -86.2
Cc1ccc(CN2CCN(C(=O)c3ccco3)CC2)cc1	D3 ag 31
CCOc1ccc(-c2cc(C(=O)N/N=C/c3cccnc3)c3ccccc3n2)cc1	none
Cn1c(Cl)c(/C=N/OC(=O)c2ccc(Cl)cc2)c2ccccc21	D3 antag -69
Cc1ccc(-n2nnnc2SCCNS(=O)(=O)c2ccccc2)cc1C	GLP1R inv ag 11.2µM
CC(CCc1ccccc1)NC(=O)CNc1cccc([N+](=O)[O-])c1 (centres undefined)	GLP1R inv ag 10µM
COc1ccc2nc(N(Cc3cccnc3)C(=O)c3ccc(Cl)cc3)sc2c1	D3 ag 59.5 (no result: GLP1R ag, D3 antag)
CCOc1ccccc1NC(=O)CN1C(=O)CC(c2ccc(C)c(C)c2)=Nc2ccccc21	none (no result: GLP1R ag, D3 antag)
